# Experimental data from PubChem BioAssay (EPA / NIEHS).
# Activity calls are given as the source filed them. The calls were made as follows: active = hit-call score of the fitted dose curve at least 0.9, where 1 is the maximum; inactive = score below 0.9.
# Test: CCTE_Shafer_MEA_acute_cross_correlation_HWHM: CCTE's Neural Acute Assay for Cross Correlation at Half Width at Half Maximum, Shafer Lab (AID 2284026)
# Protocol: CCTE_Shafer_MEA_acute assay is conducted using Axion Biosystems 48 well microelectrode array (MEA) plates and Maestro recording system. Each well of the MEA plate contains a grid of 16 microelectrodes embedded in the culture surface. Electrically active cells, such as neurons, can be cultured over the electrodes, and electrical activity in these cells can be recorded extracellularly. The spontaneous firing of neurons is captured from each electrode on a microsecond timescale providing both temporally and spatially precise data. […] The CCTE_Shafer_MEA_acute assay uses primary cultures of rat cortical neurons. As these cultures mature over time, neural networks develop functional activity and form cohesive networks in which electrical activity can be highly coordinated. Baseline 40-minute recordings are made on days post-plating 13 or 15, followed by a secondary 40-minute recording after chemical exposure.CCTE_Shafer_MEA_acute_cross_correlation_HWHM is a component of the CCTE_Shafer_MEA_acute assay. It measures the distance along the x-axis (phase lag) from the left half maximum height to the center of the cross-correlogram of action potential firing during a recording in a microelectrode array (MEA) using Axion Biosystems Maestro 768 channel amplifier with the AxIS adaptive spike detector. Smaller values indicate a narrower correlogram (greater synchrony). The recordings before and after chemical treatment are used to calculate a percent change in the half width at half maximum of the cross-correlogram in each well.Data from the assay component CCTE_Shafer_MEA_acute_cross_correlation_HWHM was analyzed into 1 assay endpoint. This assay endpoint, CCTE_Shafer_MEA_acute_cross_correlation_HWHM, was analyzed in the negative analysis fitting direction relative to DMSO as the negative control and baseline of activity. Using a type of functional reporter, gain or loss-of-signal activity can be used to understand electrical activity.
# Spontaneous activity in the cortical cultures was recorded using an Axion Biosystems Maestro 768 channel amplifier and Axion Integrated Studios (AxIS) v1.8 (or later) software. The amplifier recorded from all channels simultaneously (gain = 1200 x; sampling rate = 12.5 kHz/channel): raw signals were filtered with a Butterworth band-pass filter (300-5000 Hz), which filters out slower local field potentials leaving only fast potentials, i.e., "spikes", arising from extracellular currents associated with action potentials (Pine 2006; Wheeler and Nam 2011). On-line spike detection of filtered signals was conducted with the AxIS adaptive spike detector, using a threshold of 8x the root mean squared (rms) noise on each channel. Any electrodes with rms noise levels greater than 5 uV were grounded (e.g., no data were recorded). Once grounded, an electrode was grounded for the duration of the experiment. All recordings were conducted at 37 C. Wells were deemed usable if on the day of the exposure >/= 10 electrodes were active (defined as >/= 5 spikes/min). On DIV 13 or 15, a minimum of three wells from one cortical culture preparation were treated with each compound (0.03-40 uM). Prior to recording baseline activity, each mwMEA plate was placed in the Maestro at 37 C and allowed to sit for 20 min while firing rates stabilized. Baseline activity (40 min) was recorded before the addition of each compound. An additional 40 min of spontaneous activity was recorded in the presence of each compound. Changes in network parameters relative to baseline were assessed following compound treatment.
SMILES,outcome,AC50
O=C(O)C(Cl)(Cl)Cl,inactive,
CCC(C)(C)c1ccc(O)c(C(C)(C)CC)c1,,9.83 µM (active)
COC(=O)Cc1ccccc1,inactive,
CC(C)(c1ccccc1)c1ccc(O)c(C(C)(C)c2ccccc2)c1,,9.24 µM (active)
O=C1C2(Cl)C3(Cl)C4(Cl)C(Cl)(Cl)C5(Cl)C3(Cl)C1(Cl)C5(Cl)C24Cl (stereo not drawn),,7.01 µM (active)
C=C(C)C(=O)[O][Sn]([CH2]CCC)([CH2]CCC)[CH2]CCC,inactive,
O=C(Nc1ccc2[nH]ccc2c1)c1cc2cc(F)ccc2n1Cc1cccc(F)c1,inactive,
O=C(O)C(F)(F)C(F)(F)C(F)(F)C(F)(F)C(F)(F)C(F)(F)C(F)(F)C(F)(F)C(F)(F)C(F)(F)F,inactive,
CC(=O)OC(c1ccccc1)C(Cl)(Cl)Cl (stereo not drawn),,24.9 µM (active)
CC(C)(C)c1cc(O)ccc1O,,29.3 µM (active)
CC(=O)[O][Hg][c]1ccccc1,,33.9 µM (active)
C[C@]12CCC(=O)C[C@@H]1CC[C@@H]1[C@@H]2CC[C@]2(C)[C@@H](O)CC[C@@H]12,,33.3 µM (active)
ClC1(Cl)C2(Cl)C3(Cl)C4(Cl)C(Cl)(Cl)C5(Cl)C3(Cl)C1(Cl)C5(Cl)C24Cl (stereo not drawn),inactive,
CCOP(=S)(OCC)SCSP(=S)(OCC)OCC,,32.7 µM (active)
CCCCCCCCc1ccc(O)cc1,,9.18 µM (active)
CC(C)(OO)c1ccccc1,inactive,
CC(C)(C)CC(C)(C)c1ccc(O)cc1,,36.4 µM (active)
CCN1CCC2(CC1)COc1cc3c(cc12)N(C(=O)c1ccc(-c2ccc(-c4nnc(C)o4)cc2C)cc1)CC3,,31.2 µM (active)
